KCNQ2 pot: potentiators of rat KCNQ2 potassium channel | B-score at 10 µM | CHO-K1 KCNQ2, FluxOR thallium flux fluorescence; active compounds read high | 0.54% of 310,000 active | Potassium voltage-gated channel subfamily KQT member 2 (Rattus norvegicus), O88943;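 active = fluorescence ratio B-score at least 3 SD of library B-scores, with initial fluorescence B-score within 3 of them, cut at about 5.3 in these data; same plate scores as AID 2156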;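 note: B-score of peak minus minimum over baseline fluorescence ratio after K+ and Tl+ stimulus; positive B-score means potentiation of KCNQ2 with more thallium influx and brighter signal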
KCNQ2 inh: rat KCNQ2 potassium channel inhibitors, primary screen, cell-based, CHO-K1, FluxOR thallium flux, B-score; Potassium voltage-gated channel subfamily KQT member 2 (Rattus norvegicus), O88943; 20 min; active compounds read low; B-score at 10 µM; 1.1% of 310,000 active; AID 2156, 2009;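 active = fluorescence ratio B-score at most minus 3 library SDs, with starting brightness B-score within 2 library SDs, cut at about -5.5 in these data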
Kir21 confirm: mouse Kir2.1 channel blockers, retest, confirmation, cell-based, FluxOR thallium flux, duplicate | shares compounds with KCNQ2 pot | Kir2.1-expressing cells, FluxOR thallium flux fluorescence; active compounds read low | Tl flux remaining, % of negative control (active compounds read low), % at 10 µM | 41% of 2,300 active | AID 2032, 2009;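 active = Primary-screen hit whose thallium flux fell at least 3 control SD below untreated wells in both duplicates, with normal baseline fluorescence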;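 note: 0% = blank wells without stimulus and 100% = stimulated no-compound controls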
HEK293 ctr: parental HEK293 activity in Kir2.1 inhibitor counter-screen. shares compounds with KCNQ2 pot. parental HEK293 cells, FluxOR thallium flux fluorescence; 0% = unstimulated blank wells. FluxOR signal as % of negative control (100 = no effect), % at 10 µM. 19% of 2,300 active. AID 2105;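 active = dye signal at least 3 control SD above or below untreated wells in both duplicates, raw fluorescence within 3, either direction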;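 note: percent is based on the flux ratio of peak minus minimum fluorescence over baseline F0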
CHO-K1 ctr: nonspecific thallium flux increase in parental CHO-K1, confirmation, counter-screen for KCNQ2 potentiator project, cell-based, FluxOR thallium flux, duplicate | shares compounds with KCNQ2 pot | parental CHO-K1 cells, FluxOR thallium flux fluorescence; zero = vehicle mean+3SD, 100% = vehicle-minus-blank window | activity increase over 3SD of controls, % at 10 µM | 43% of 1,200 active;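 active = signal rise of at least 3 SD above the untreated control mean, in both duplicate wells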;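 note: counter screen of KCNQ2 potentiator hits so any rise reflects channel-independent effects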
KCNQ1 sel pot: human KCNQ1 channel potentiation off-target, confirmation, selectivity assay for KCNQ2 potentiator project, cell-based, CHO, FluxOR thallium flux; AID 2283, 2010; 28% of 1,200 active; activation over 3SD threshold, % at 10 µM; CHO KCNQ1 stable, FluxOR thallium flux fluorescence; beyond 3SD, as % of vehicle-control signal; shares compounds with KCNQ2 pot;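 active = fluorescence ratio rise of at least 3 SD of vehicle wells above their mean, in both replicate wells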;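 note: 0% = vehicle mean plus 3 SD and 100% = vehicle minus unstimulated blank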
Target sequence (P51787 whole entry, looked up): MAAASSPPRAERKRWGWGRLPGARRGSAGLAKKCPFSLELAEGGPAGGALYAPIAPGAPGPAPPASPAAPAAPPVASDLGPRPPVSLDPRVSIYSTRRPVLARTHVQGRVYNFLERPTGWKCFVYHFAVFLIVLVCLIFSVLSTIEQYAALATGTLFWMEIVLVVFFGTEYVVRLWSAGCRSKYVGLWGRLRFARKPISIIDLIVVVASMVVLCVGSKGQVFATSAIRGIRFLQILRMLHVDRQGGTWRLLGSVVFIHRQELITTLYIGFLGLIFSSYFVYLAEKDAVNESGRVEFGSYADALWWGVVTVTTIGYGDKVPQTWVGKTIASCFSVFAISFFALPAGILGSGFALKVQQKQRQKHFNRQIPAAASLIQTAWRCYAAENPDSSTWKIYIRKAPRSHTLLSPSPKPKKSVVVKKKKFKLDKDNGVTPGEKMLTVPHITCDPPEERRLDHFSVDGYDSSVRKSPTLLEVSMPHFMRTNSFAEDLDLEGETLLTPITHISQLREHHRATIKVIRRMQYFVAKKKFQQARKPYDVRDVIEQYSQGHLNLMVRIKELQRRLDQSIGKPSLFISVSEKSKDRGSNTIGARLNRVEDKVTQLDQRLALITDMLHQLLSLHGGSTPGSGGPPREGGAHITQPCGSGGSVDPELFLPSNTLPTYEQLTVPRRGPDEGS
KCNQ2 pot conf: rat KCNQ2 channel potentiators, confirmation, cell-based, CHO, FluxOR thallium flux, duplicate | shares compounds with KCNQ2 pot | CHO-KCNQ2 cells, FluxOR thallium flux fluorescence | 68% of 1,200 active | potentiation, less the hit threshold, % at 10 µM;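 active = fluorescence ratio rising 3 SD or more over the vehicle control mean in both replicates, plus primary screen hit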;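 note: peak minus minimum thallium fluorescence divided by baseline after K/Tl stimulus; 0% = vehicle mean plus 3 SD and 100% = vehicle minus unstimulated blank difference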
Kir2-1 sel: mouse Kir2.1 channel activation off-target, confirmation, selectivity assay for KCNQ2 potentiator project, cell-based, HEK293, FluxOR thallium flux. shares compounds with KCNQ2 pot. HEK293 Kir2.1, FluxOR thallium flux fluorescence. activity over 3SD threshold, % at 10 µM. 2% of 1,200 active. AID 2345, 2010;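 active = fluorescence ratio rise of at least 3 SD above the vehicle-control mean, seen in both replicates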;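 note: 0% = vehicle mean plus 3 SD and 100% = vehicle minus no-stimulus blank window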
KCNQ2 W236L MoA: potentiators of retigabine-insensitive KCNQ2 W236L, mechanism study for KCNQ2 potentiator project, cell-based, rat KCNQ2 W236L, CHO, automated patch clamp; shares compounds with KCNQ2 pot; automated patch clamp current; current increase over 3SD of negative controls (%), active compounds read high, % at 25 µM; 10% of 940 active; AID 2558, 2010;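 active = current increase at least 3 SD of the untreated controls above them in both duplicate recordings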
* hit, by the source's call; i = inactive; . = no result shown. A selection: hits, their analogues and other compounds. The true share with any hit is near 1.6%.

SMILES | KCNQ2 pot | KCNQ2 inh | others
CC(C)N(C(=O)Cn1c(=O)oc2ccccc21)c1ccccc1 | 0.37 | i
C=CCn1c(=O)c(C(=O)Nc2ccc(C)cn2)c(O)c2ccccc21 | . | i
O=C(CN1CCN(Cc2ccccc2Cl)CC1)N/N=C/c1cccs1 | 0.67 | i
COc1ccc(NC(=O)C(OC)c2ccccc2)cc1Cl (configuration not stated) | 2.5 | i
CCOc1cc(C(c2c(C)[nH][nH]c2=O)c2c(C)[nH][nH]c2=O)ccc1OCc1ccc([N+](=O)[O-])cc1 | . | i | Kir21 confirm=i;HEK293 ctr=i
CCc1ccc(O)c(N=Cc2cccc(C)c2O)c1 | 7.45* | i | Kir21 confirm=i;HEK293 ctr=i;CHO-K1 ctr=-18.6;KCNQ1 sel pot=-12.3;KCNQ2 pot conf=17.4*;Kir2-1 sel=-20.1;KCNQ2 W236L MoA=i
CCc1ccc(S(=O)(=O)NCCOc2cccc3cccnc23)cc1 | . | i | Kir21 confirm=69.5%*;HEK293 ctr=i
O=C(Nc1nnc(COc2ccc(F)cc2)s1)Nc1ccccc1F | 0.62 | i
COc1ccc(CN(C)C(=O)Cc2ccc(OC)c(S(=O)(=O)N3CCOCC3)c2)cc1 | 0.12 | i
CN(CC(=O)NCCc1ccc(F)cc1)Cc1ccc(Br)cc1 | -5.74 | -5.74* | Kir21 confirm=58.0%*;HEK293 ctr=i
CSc1ccccc1NC(=O)CSc1n[nH]c(N)n1 | . | i
O=C(NC(=S)Nc1nc2ccc(F)cc2s1)c1ccco1 | 13.4* | i | Kir21 confirm=i;HEK293 ctr=i;CHO-K1 ctr=-16.1;KCNQ1 sel pot=-33.3;KCNQ2 pot conf=26.0*;Kir2-1 sel=-32.9;KCNQ2 W236L MoA=i
CC1=Nc2ccc(Br)cc2C(c2ccccc2)N1CC(=O)NN (configuration not stated) | 1.65 | i
CC(=O)Nc1ccc(NCc2ccc(C)s2)cc1 | 3.77 | i
C/C(=N\NC(=O)c1ccc(Cl)c(Cl)c1)c1ccccn1 | . | i
Cc1ccccc1OCC(O)CN1CCN(CCN2C(=O)c3cccc4cccc(c34)C2=O)CC1 (configuration not stated) | . | i
CC1CCCCC1NC(=O)c1ccc(S(=O)(=O)NCC2CCCO2)cc1 (configuration not stated) | 2.08 | i
O=C(CN1CCCCC1)NNc1nc(-c2ccccc2)c2cc(Cl)ccc2n1 | 11.1* | i | Kir21 confirm=i;HEK293 ctr=i;CHO-K1 ctr=-14.9;KCNQ1 sel pot=-19.4;KCNQ2 pot conf=15.4*;Kir2-1 sel=-35.0;KCNQ2 W236L MoA=i
CCN1CCc2[nH]c3ccccc3c2C1 | . | i
CCCc1cc(=O)oc2cc(C)cc(OC(C)C(=O)N[C@@H](Cc3c[nH]c4ccccc34)C(=O)O)c12 (some centres not stated) | 9.69* | i | Kir21 confirm=i;HEK293 ctr=i;CHO-K1 ctr=2.7*;KCNQ1 sel pot=-20.9;KCNQ2 pot conf=-25.1;Kir2-1 sel=-32.0
c1csc(C(c2nnnn2C2CCCCC2)N2CCCC3(CCCCC3)C2)c1 (configuration not stated) | . | i
O=C(COC(=O)c1cccc(C(=O)OCC(=O)NC2CC2)n1)NC1CC1 | 0.49 | i
CCOc1ccccc1NC(=O)NNC(=O)COc1cccc(C)c1C | 0.52 | i
O=C1c2ccccc2NC(c2ccccc2)N1Cc1ccco1 (configuration not stated) | . | i
COc1cc(C(CC(=O)Nc2ccc(C)cn2)N2Cc3ccccc3C2=O)cc(OC)c1OC (configuration not stated) | . | i
SMILES | KCNQ2 pot | KCNQ2 inh | others
CC1Oc2cc3oc4c(O)c(O)ccc4c(=O)c3c(O)c2C1(C)C (configuration not stated) | 5.39* | i | Kir21 confirm=i;HEK293 ctr=i;CHO-K1 ctr=-2.2;KCNQ1 sel pot=-12.0;KCNQ2 pot conf=-13.7;Kir2-1 sel=-18.4
CCN1C(=O)[C@@H]2Cc3c([nH]c4ccccc34)C(c3cc(OC)c(OC)c(OC)c3)N2C1=S (some centres not stated) | . | i
CC(C)(C)c1csc(NC(=O)Cc2ccc(S(=O)(=O)N3CCOCC3)s2)n1 | . | i
c1ccc(Nc2nc(NCC3CCCO3)c3ccccc3n2)cc1 (configuration not stated) | . | i
CCOc1cc(CNc2nn[nH]n2)ccc1OCC(=O)NC(C)(C)C | . | i
CN(C)CCN(C)Cc1ccccc1Sc1cccc2ccccc12 | . | i
Brc1cccc(C=Nc2cccc3ncccc23)c1 | 0.34 | i
Clc1cc(Br)ccc1OCCCNCc1ccccc1 | . | i
COC(=O)C1(C)NC(c2ccccc2C)C2C(=O)N(c3ccccc3)C(=O)C21 (configuration not stated) | 0.15 | i
COCCCNCCCCOc1c(Cl)cc(C)cc1Br | . | i | Kir21 confirm=43.5%*;HEK293 ctr=i
CCCCCC[C@@H]([C@@H](C)O)n1cnc2c(N)ncnc21 | 0.81 | i
Cc1nn(CC(=O)N2CCC(C)CC2)c(=O)c2nn(-c3ccccc3)c(C)c12 | 1.78 | i
COC(=O)C1=C(C)N(CCc2c[nH]c3ccc(OC)cc23)C(=O)C1 | 1.49 | i
ON/C=N/C(=S)Nc1ncc(C(F)(F)F)cc1Cl | 10.9* | i | Kir21 confirm=i;HEK293 ctr=140.0%*;CHO-K1 ctr=-1.2;KCNQ1 sel pot=-13.1;KCNQ2 pot conf=40.6*;Kir2-1 sel=-36.9;KCNQ2 W236L MoA=i
CC(C)CCN1CCNC(=O)C1CC(=O)N(C)CCCN1CCOCC1 (configuration not stated) | 0.86 | i
O=C(NCc1cccnc1)[C@@H]1CC=C[C@@H]2CCN(Cc3ccccc3)C(=O)[C@@H]21 | . | i
CCc1cc(-c2n[nH]c(C)c2-c2nc(C)cs2)c(O)cc1OC | 2.65 | i | Kir21 confirm=37.0%*;HEK293 ctr=i
CCNC(=S)N1CCc2ccccc2C1 | 0.35 | i
CCCn1c(=O)c(C(=O)NCc2cccnc2)c(O)c2ccccc21 | . | i

Screening results deposited in PubChem by Johns Hopkins Ion Channel Center.
